Source: PubChem BioAssay (Tox21)
Where “and” joins values, the source holds several entries; their conditions need not be identical. Equal values may be shown once. Results filed as inconclusive are left out. More than one record can exist for a structure, and the calls need not agree. Calls of active or inactive are those of the source. Unless noted, the call rests on the fitted dose curve.

Legend:
[1] = Nuclear factor erythroid 2-related factor 2/antioxidant responsive element (Nrf2/ARE) small molecule agonists: qHTS cell viability counter screen in human keratinocytes (AID 1919968; active means well fitted cell-killing curve with a large enough effect in the repeat runs; further: nearly all actives have a fitted effect of over 55% in size)
Summary of the method: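 After a 5 h attachment period, ARE-reporter keratinocytes were dosed with compounds in DMSO and then cultured 23 h at 37 C. Cell viability came from CellTiter-Fluor signal read after a further 1 h.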

[2] = Nuclear factor erythroid 2-related factor 2/antioxidant responsive element (Nrf2/ARE) small molecule agonists: luciferase reporter gene qHTS assay in human keratinocytes (AID 1919969); further: nearly all actives have a fitted effect of over 35% in size; further: potency means the concentration at half of the fitted maximal effect
[3] = G protein-coupled receptor (GPCR) small molecule agonists, calcium flux assay: HEK293 wild type cell line counter screen (AID 1920065)
Summary of the method: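 Calcium-sensitive dye, loaded 1 h at 37 C into cells cultured 18 h, reports compound-evoked calcium release as fluorescence (Ex/Em 480/540), measured over 3 min. Agonist mode; 15-point titrations, triplicate.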

[4] = p53 small molecule agonists, cell-based qHTS assay with human liver microsomes (AID 1963577)
Summary of the method: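 p53RE-bla reporter cells were pre-incubated 5 h at 37 C, then treated with compounds plus human liver microsomes (0.5 mg/mL final) and NADPH (0.5 mg/mL final) for 16 h at 37 C. Beta-lactamase activity was read by LiveBLAzer fluorescence after 2 h at room temperature.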

[5] = p53 small molecule agonists, cell-based qHTS assay with rat liver microsomes (AID 1963578)
Summary of the method: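 p53RE-bla cells were exposed to compounds together with rat liver microsomes (0.5 mg/mL final) and NADPH (0.5 mg/mL final) for 16 h at 37 C, then read by LiveBLAzer beta-lactamase fluorescence after 2 h at room temperature.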

[6] = p53 small molecule agonists, cell-based qHTS assay with human liver microsomes: qHTS cell viability counter screen (AID 1963579); further: nearly all actives have a fitted effect of over 45% in size
Summary of the method: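 p53RE-bla cells (4,000/well) were pre-incubated 5 h at 37 C, then given compounds in DMSO plus human liver microsomes (0.5 mg/mL final) and NADPH (0.5 mg/mL final) for 16 h at 37 C. Viability was read by CellTiter-Glo luminescence.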

[7] = p53 small molecule agonists, cell-based qHTS assay with rat liver microsomes: qHTS cell viability counter screen (AID 1963580); further: nearly all actives have a fitted effect of over 45% in size
Summary of the method: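 Intracellular ATP, by CellTiter-Glo luminescence, defines viability. HCT-116 p53RE-bla cells, 4,000 per well, were compound-treated in the presence of rat liver microsomes and NADPH for 16 h at 37 C.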

[8] = p53 small molecule agonists, cell-based qHTS assay: qHTS cell viability counter screen (AID 1963581); further: nearly all actives have a fitted effect of over 45% in size
Summary of the method: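 Following 5 h attachment, HCT-116 p53RE-bla cells took up compound for 16 h at 37 C; the reporter was read with B/G FRET substrate (2 h RT), and viability then via CellTiter-Glo ATP luminescence.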

[9] = p53 small molecule agonists, cell-based qHTS assay (AID 1963582; active means well fitted activation curve with a large enough effect in the signal ratio in the repeat runs, not every such curve was filed as active; the % refers to the signal ratio)
Summary of the method: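 In this cell-based concentration-response screen, a p53 response element drives beta-lactamase; cells received DMSO-borne compounds after 5 h culture and were incubated a further 16 h before FRET substrate development.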

[10] = biological target: 5-hydroxytryptamine receptor 2A (Homo sapiens) (UniProt P28223); test: 5-hydroxytryptamine receptor 2A (HTR2A) small molecule antagonists, cell-based qHTS assay (AID 1963586); further: nearly all actives have a fitted effect of over 45% in size
Summary of the method: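 Antagonist-mode intracellular calcium assay: DOI (4 nM) added after 5 min compound pre-incubation at room temperature to dye-loaded HTR2A-CHO cells. Fluorescence followed for 3 min, sampled every second.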

[11] = biological target: 5-hydroxytryptamine receptor 2A (Homo sapiens) (UniProt P28223); test: 5-hydroxytryptamine receptor 2A (HTR2A) small molecule agonists, cell-based qHTS assay (AID 1963587); further: nearly all actives have a fitted effect of over 30% in size
Summary of the method: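 Kinetic calcium-flux fluorescence (2 min, 1 sec intervals) after compound addition in agonist mode. HTR2A-CHO cells were cultured 18 h, then dye-loaded 1 h at 37 C.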

[12] = biological target: Muscarinic acetylcholine receptor M1 (Homo sapiens) (UniProt P11229); test: Cholinergic receptor muscarinic 1 (CHRM1) small molecule antagonists, cell-based qHTS assay (AID 1963588); further: nearly all actives have a fitted effect of over 40% in size
Summary of the method: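 CHRM1-CHO calcium-flux assay, antagonist mode. Cells were seeded 18 h, dye-loaded 1 h at 37 C and given compound for 5 min at RT, then acetylcholine was added at 50nM. FDSS fluorescence was read 3 min; 15 concentrations, three runs.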

[13] = biological target: Muscarinic acetylcholine receptor M1 (Homo sapiens) (UniProt P11229); test: Cholinergic receptor muscarinic 1 (CHRM1) small molecule agonists, cell-based qHTS assay (AID 1963589); further: nearly all actives have a fitted effect of over 35% in size
Summary of the method: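 Measures agonist-induced intracellular calcium rise. Stable human CHRM1 CHO line, 1 h dye load at 37 C, compounds from DMSO, kinetic fluorescence read.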

[14] = cAMP Responsive Elements (CRE) small molecule agonists, cell-based qHTS assay (AID 1963590)
Summary of the method: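 A CRE-responsive beta-lactamase reporter in HEK 293T cells was used. Treatment ran 3 h at 37 C; detection used LiveBLAzer B/G FRET substrate for 2 h at room temperature.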

[15] = cAMP Responsive Elements (CRE) small molecule antagonists, cell-based qHTS assay (AID 1963591; active means well fitted inhibition curve with a large enough effect in the signal ratio in the repeat runs, not every such curve was filed as active; the % refers to the signal ratio)
Summary of the method: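 HEK293T cells carrying a CRE-driven beta-lactamase reporter receive compound and NKH477 (0.25 uM final) for 3 h. Fluorescence from LiveBLAzer B/G FRET substrate is read after 2 h at room temperature.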

[16] = biological target: Beta-2 adrenergic receptor (Homo sapiens) (UniProt P07550); test: Adrenergic beta2 receptor (ADRB2) small molecule agonists, cell-based qHTS assay (AID 1963593);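 further: CHO cells stably overexpressing human ADRB2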
Summary of the method: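 CHO cells stably over-expressing ADRB2 were plated overnight at 37C, then dosed with compounds plus a stimulation mix containing 100uM IBMX and 25uM Ro-20-1724 for 0.5hr at room temperature. cAMP was measured by HTRF competition, 1hr.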

[17] = biological target: D(2) dopamine receptor (Homo sapiens) (UniProt P14416); test: Dopamine D2 receptor (DRD2) small molecule agonists, cell-based qHTS assay (AID 1963594); further: nearly all actives have a fitted effect of over 35% in size
Summary of the method: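 cAMP accumulation in DRD2-HEK293 cells measured by HTRF after 1 h detection; compounds added 10 min before NKH477 (200nM […]) forskolin-analogue stimulation, 30 min at room temperature, with Ro20-1724 present at 0.1 mM final.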

[18] = biological target: D(2) dopamine receptor (Homo sapiens) (UniProt P14416); test: Dopamine D2 receptor (DRD2) small molecule antagonists, cell-based qHTS assay (AID 1963595; active means well fitted inhibition curve with a large enough effect in the signal ratio in the repeat runs, with a control signal flat; the % refers to the signal ratio; further: potency means the concentration at half of the fitted maximal effect)
Summary of the method: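 Human DRD2 antagonist qHTS measuring cAMP by HTRF. The cells are exposed to compound for 10 min, then to NKH477 (200 nM) and quinpirole (12 nM) for 30 min at RT, with Ro20-1724 (0.1 mM) present throughout.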

[19] = biological target: Beta-2 adrenergic receptor (Homo sapiens) (UniProt P07550); test: Adrenergic beta2 receptor (ADRB2) small molecule antagonists, cell-based qHTS assay (AID 1963592); further: series mostly up to about 92 µM; nearly all actives have a fitted effect of over 50% in size
Summary of the method: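 Cells (CHO, stable ADRB2 overexpression) incubated 18-20hr at 37C; compounds added from DMSO; agonist mix (1nM isoproterenol, 100uM IBMX, 25uM Ro-20-1724) added; 0.5hr RT; d2-cAMP and anti-cAMP-cryptate added; 1hr RT; 665/615 nm read.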

Measured: Potency

5-hydroxytryptamine receptor 2A (Homo sapiens), sequence (P28223 whole entry, looked up): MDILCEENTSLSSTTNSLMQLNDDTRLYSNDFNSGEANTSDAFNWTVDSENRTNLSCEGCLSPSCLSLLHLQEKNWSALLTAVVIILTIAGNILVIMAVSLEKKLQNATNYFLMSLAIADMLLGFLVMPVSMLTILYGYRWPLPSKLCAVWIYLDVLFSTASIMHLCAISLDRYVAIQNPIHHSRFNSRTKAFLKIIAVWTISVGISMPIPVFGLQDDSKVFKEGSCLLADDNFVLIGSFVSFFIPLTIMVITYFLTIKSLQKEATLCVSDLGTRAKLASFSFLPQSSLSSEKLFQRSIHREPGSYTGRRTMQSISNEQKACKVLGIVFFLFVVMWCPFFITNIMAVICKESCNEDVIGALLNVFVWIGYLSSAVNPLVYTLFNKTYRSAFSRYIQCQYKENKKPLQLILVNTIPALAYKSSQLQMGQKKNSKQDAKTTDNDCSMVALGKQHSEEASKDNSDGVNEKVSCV
Beta-2 adrenergic receptor (Homo sapiens), sequence (P07550 whole entry, looked up): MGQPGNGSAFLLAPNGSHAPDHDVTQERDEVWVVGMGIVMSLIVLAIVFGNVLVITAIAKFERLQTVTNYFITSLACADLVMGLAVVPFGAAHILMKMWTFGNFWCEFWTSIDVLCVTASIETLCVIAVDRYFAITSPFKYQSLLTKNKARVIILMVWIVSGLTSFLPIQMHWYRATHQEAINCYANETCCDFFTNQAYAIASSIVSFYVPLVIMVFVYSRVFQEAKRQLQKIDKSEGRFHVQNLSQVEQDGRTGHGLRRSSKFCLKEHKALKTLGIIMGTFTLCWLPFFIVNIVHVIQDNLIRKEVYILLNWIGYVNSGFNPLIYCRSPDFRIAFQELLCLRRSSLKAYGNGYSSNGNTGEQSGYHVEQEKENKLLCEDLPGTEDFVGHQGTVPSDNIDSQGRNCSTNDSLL
Muscarinic acetylcholine receptor M1 (Homo sapiens), sequence (P11229 whole entry, looked up): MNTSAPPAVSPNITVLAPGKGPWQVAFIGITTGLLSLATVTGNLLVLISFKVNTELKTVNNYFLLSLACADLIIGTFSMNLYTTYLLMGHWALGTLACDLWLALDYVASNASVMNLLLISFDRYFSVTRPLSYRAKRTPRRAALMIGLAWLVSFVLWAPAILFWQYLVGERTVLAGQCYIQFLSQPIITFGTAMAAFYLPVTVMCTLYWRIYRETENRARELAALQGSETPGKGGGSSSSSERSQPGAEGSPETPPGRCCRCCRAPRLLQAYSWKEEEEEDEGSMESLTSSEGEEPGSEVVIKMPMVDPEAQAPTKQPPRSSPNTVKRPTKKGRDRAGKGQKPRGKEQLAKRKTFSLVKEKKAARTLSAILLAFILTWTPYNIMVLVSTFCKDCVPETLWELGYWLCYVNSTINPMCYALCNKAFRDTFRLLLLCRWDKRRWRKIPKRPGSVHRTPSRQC
D(2) dopamine receptor (Homo sapiens), sequence (P14416 whole entry, looked up): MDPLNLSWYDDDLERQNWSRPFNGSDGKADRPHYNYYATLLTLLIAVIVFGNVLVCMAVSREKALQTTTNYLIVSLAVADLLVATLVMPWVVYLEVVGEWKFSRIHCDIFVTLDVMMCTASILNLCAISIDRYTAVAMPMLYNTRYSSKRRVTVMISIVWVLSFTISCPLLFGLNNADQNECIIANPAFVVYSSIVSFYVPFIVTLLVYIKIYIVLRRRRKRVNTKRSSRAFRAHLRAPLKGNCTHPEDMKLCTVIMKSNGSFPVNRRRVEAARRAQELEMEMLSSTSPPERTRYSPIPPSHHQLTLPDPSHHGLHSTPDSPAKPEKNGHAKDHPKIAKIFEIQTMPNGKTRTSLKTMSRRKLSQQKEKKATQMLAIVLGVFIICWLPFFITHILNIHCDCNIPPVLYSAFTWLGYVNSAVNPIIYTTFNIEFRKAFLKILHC

COC(=O)c1cccc(C(=O)OC)c1
inactive: [1] | [2] | [3] | [4] | [5] | [6] | [7] | [8] | [9] | [10] | [11] | [12] | [13] | [14] | [15] | [16] | [17] | [18]

O=C1C(N(CO)C(=O)NCO)N(CO)C(=O)N1CO (stereo unspecified)
inactive: [1] | [2] | [3] | [4] | [5] | [6] | [8] | [9] | [10] | [11] | [13] | [14] | [15] | [19] | [16] | [17] | [18]

CC(=O)N[C@@H](CS)C(=O)O
inactive: [1] | [2] | [3] | [4] | [5] | [6] | [7] | [8] | [10] | [11] | [13] | [14] | [15] | [19] | [16] | [18]

c1ccc2cc3c(ccc4ccccc43)cc2c1
inactive: [1] | [3] | [4] | [5] | [6] | [7] | [8] | [10] | [11] | [12] | [13] | [14] | [15] | [19] | [16] | [17] | [18]
active: [2] 9.72 µM and 9.69 µM

CCCCC(CC)COC(=O)CS (stereo unspecified)
inactive: [1] | [2] | [3] | [4] | [5] | [6] | [7] | [10] | [11] | [12] | [13] | [14] | [15] | [19] | [17] | [18]

CCCCCCCCCCCCCCCC(=O)OC(C)C
inactive: [1] | [2] | [3] | [4] | [5] | [6] | [7] | [8] | [9] | [10] | [11] | [12] | [13] | [14] | [15] | [19] | [17] | [18]

C=CC(C)(CCC=C(C)C)OC(C)=O (stereo unspecified)
inactive: [1] | [2] | [3] | [4] | [5] | [6] | [7] | [8] | [9] | [10] | [11] | [13] | [14] | [15] | [19] | [16] | [17]

CCCCCCCCO
inactive: [1] | [2] | [3] | [4] | [5] | [6] | [7] | [8] | [10] | [11] | [12] | [13] | [14] | [15] | [19] | [16] | [17] | [18]

CCCN(CCC)S(=O)(=O)c1ccc(C(=O)O)cc1
inactive: [1] | [2] | [3] | [4] | [5] | [6] | [7] | [14] | [15] | [16] | [17] | [18]

CCc1cccc2c3c([nH]c12)C(CC)(CC(=O)O)OCC3 (stereo unspecified)
inactive and 23.7 µM (active): [18]
inactive: [1] | [2] | [3] | [4] | [5] | [6] | [7] | [9] | [14] | [15] | [19] | [16] | [17]

COC(=O)c1cccnc1
inactive: [1] | [2] | [3] | [4] | [5] | [7] | [8] | [9] | [10] | [11] | [12] | [13] | [14] | [15] | [19] | [16] | [17] | [18]

CCCCCCCCCC
inactive: [1] | [2] | [3] | [4] | [5] | [7] | [8] | [9] | [10] | [12] | [13] | [14] | [15] | [19] | [16] | [17] | [18]

CCC(O)OCCCOC (stereo unspecified)
inactive: [1] | [2] | [3] | [4] | [5] | [7] | [8] | [9] | [10] | [11] | [12] | [13] | [14] | [19] | [16] | [17] | [18]
